A selection: hits, their analogues and other compounds. The true share with any hit is near 3%.
SARS PLpro yeast: inhibitors of SARS-CoV papain-like protease in yeast. Potency, µM (series often up to 32.9 µM), usual class: activators. 330,000 compounds, 0.19% hits. S. cerevisiae expressing SARS-CoV PLpro, growth rescue; calls by dose curve; note: nearly all actives have a fitted effect of over 55% in size
Sm TGR block: S. mansoni TGR enzyme inhibition; 360,000 compounds, 3% hits; purified TGR, DTNB reduction, TNB absorbance 405 nm; Potency, µM (doses to about 114 µM), actives largely listed as inhibitors; AID 485364; active = well fitted inhibition curve with a large enough effect; inconclusive = small, poorly fitted or top-dose-only effect; inactive = no such curve, though single readings can be large or run the other way; note: nearly all actives have a fitted effect of over 60% in size
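TGR 20 nM + NADPH 100 uM (dispensed conc.), cpd preinc 15 min RT; start with NADPH (500 uM addition) then DTNB (15 mM addition). Kinetic TNB absorbance, 405 nm filter. Four-parameter Hill fit across titration.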
A number is an active result; – = inactive; ? = inconclusive; · = no result shown.

SMILES	SARS PLpro yeast	Sm TGR block
CCOC(=O)Cn1c(=O)n(CC2CCCO2)c2nc(-c3cccc(C)c3)nc(C(N)=O)c21 (centres undefined)	·	–
O=c1c(-c2ccco2)[n+]([O-])c2ccccc2n1OCc1ccccn1	–	17.8µM
O=C(CCCCCn1c(SCc2ccncc2)nc2ccccc2c1=O)NCc1ccco1	–	45µM
CCOCCCNC(=O)C1CCCN(Cc2nc(-c3ccc(CC)cc3)oc2C)C1 (centres undefined)	·	–
O=C(CN1C(=O)CC(c2ccco2)Sc2ccccc21)Nc1ccc(OC(F)(F)F)cc1 (centres undefined)	·	–
COc1ccc(C(=O)/C=C/C(=O)N(CC(=O)NC2CCCCC2)Cc2ccccc2OC)c(O)c1	–	1µM
CC(C)(C)c1cc(Cc2ccccc2)[nH]n1	–	–
Nc1c(Cl)ncnc1N/N=C/c1cccnc1	–	50µM
O=C(c1ccc(CS(=O)c2ccccc2Cl)o1)N1CCCCCC1 (centres undefined)	?	40µM
O=C(O)c1cccc(NC2=C(N3CCOCC3)C(=O)c3ccccc3C2=O)c1	–	45µM
CCN(CCCNC(=O)c1nn(-c2ccc(OC)cc2)c(=O)c2c1c1ccccc1n2C)c1cccc(C)c1	·	–
CC(C)NC(=O)CC(=O)Nc1ccc2nc3n(c(=O)c2c1)CCCCC3	·	–
N#Cc1cc(Sc2ccccn2)c(Sc2ccccn2)cc1C#N	–	–
CCOc1cc(N2CCOCC2)c(OCC)cc1NC(C)C(=O)N1CCN(CC)CC1 (centres undefined)	–	–
CCOC(=O)C1=C(C)n2c(s/c(=C3\C(=O)Nc4ccccc43)c2=O)=NC1c1ccc(OC)cc1 (centres undefined)	–	25µM
CCCN(CC1CC1)C(=O)CSc1nnc(-c2ccco2)n1N	–	50µM
O=S(=O)(NCCc1ccccc1)c1ccc(N2CCCCS2(=O)=O)cc1	·	–
CC(=O)Nc1ccc(Nc2ccc3cc(S(=O)(=O)N4CCCCC4)ccc3n2)cc1	·	–
Cc1ccc(NC(=O)/C(=C\c2ccco2)NC(=O)c2ccco2)cc1	–	45µM
C[C@H](CO)N1C[C@H](C)[C@@H](CN(C)Cc2ccccc2)Oc2c(NS(=O)(=O)c3ccccc3)cccc2C1=O	–	·
COCC(=O)N(CCc1ccccc1)Cc1cc2cc(C)ccc2nc1Cl	–	40µM
Cc1cccc(S(=O)(=O)c2cn(Cc3ccc(F)cc3)c3cc(N4CCOCC4)c(F)cc3c2=O)c1	·	–
CCCc1cnc2c(c1SCC(=O)N(C)c1ccccc1)c(=O)n(C)c(=O)n2C	·	–
CCOc1ccc(CCNC(=O)C2CCN(C(=O)c3cc4sccc4n3CC)CC2)cc1OCC	·	–
CC1=CC(c2ccc(Cl)cc2)n2nc(NC(=O)CCCC(=O)O)nc2N1 (centres undefined)	–	22µM
SMILES	SARS PLpro yeast	Sm TGR block
CC(C)(C)c1ccc(C(=O)Nc2ccc(-c3nc4cc(Cl)ccc4o3)cc2)cc1	·	–
CCOCCCN1C(=O)c2[nH]nc(-c3ccccc3O)c2C1c1ccc(CC)cc1 (centres undefined)	·	–
O=S(=O)(c1ccc2ccccc2c1)N1CCCCCC1	–	–
O=C(CN1CCN(Cc2ccccc2F)C1=O)NCc1cccnc1	–	–
O=C(NCc1cccnc1)c1ccc(-c2ccc(Cl)cc2)o1	–	–
Cc1cc(C)c2cc(CN(CCO)C(=O)NC3CCCCC3)c(=O)[nH]c2c1	–	–
COCCNC(=O)c1ccc2c(=O)n(CCc3ccccc3)c(SCC(=O)CC(=O)OC)nc2c1	·	–
Cn1c(=O)cc(SCC(=O)NCc2ccc(F)cc2)c2cc(Cl)ccc21	·	–
Cc1ccc(-n2cnc3cc(C(=O)NCc4ccccc4Cl)ccc32)c(C)c1	·	–
CCOc1ccc(NC(=O)Cn2c(=O)n(Cc3ccccc3)c(=O)c3c4c(sc32)CN(C(C)=O)CC4)cc1	·	–
C=CCNC(=S)Nc1c(C(=O)OC)[nH]c2cc(OC)ccc12	–	1.8µM
CCc1ccccc1NC(=O)Cn1nnc(C(=O)Nc2ccc(OC)c(OC)c2)c1N	·	–
COc1ccc(S(=O)(=O)N2CCCN(CCC(=O)Nc3cccc(C(F)(F)F)c3)CC2)cc1	–	–
COC(=O)c1ccc(NC(=O)CC2C(=O)N(c3cccc(OC)c3)C(=O)N2Cc2cccs2)cc1 (centres undefined)	·	–
CCOC(=O)c1ccc(NC(=O)Cn2cc(C(=O)c3ccc(Cl)cc3)c(=O)c3ccc(C)nc32)cc1	·	–
COc1cccc(C(=O)NCc2ccc3[nH]c(C)cc3c2)c1	–	40µM
Cc1cc2n(n1)CCCN2C(=O)Nc1ccc(F)c(Cl)c1	·	–
COc1cc(CN2CCN(c3ccccc3F)CC2)cc(OC)c1O	–	14.1µM
COc1ccccc1C(=O)Nc1ccnn1C1CCN(CCC(C)c2ccc(C)o2)CC1 (centres undefined)	–	?
CCN(C(=O)Cn1c(C(=O)OC)cc2sccc21)c1cccc(C)c1	·	–
CC(=O)c1ccc(NC(=O)CSc2cn(CC(=O)N3CCCCC3)c3ccccc23)cc1	·	–
CCC(Sc1nc2cc3c(cc2c(=O)n1CCCCCC(=O)NCc1ccc2c(c1)OCO2)OCO3)C(=O)NCCCOC (centres undefined)	·	–
CCN(CC)S(=O)(=O)c1ccc2c(c1)N(CC(=O)Nc1c(C)cc(C)cc1C)C(=O)CS2	·	–
COC(=O)N1C(=O)[C@](c2ccsc2)(C(C)C)N1C(=O)OC	–	32µM
CCCNc1nc(NCc2ccccc2OC)c2cnn(C)c2n1	·	–
SMILES	SARS PLpro yeast	Sm TGR block
CCc1ccc(NC(=O)CC2C(=O)N(c3ccc(F)cc3)C(=O)N2Cc2ccc(F)cc2)cc1 (centres undefined)	·	–
COc1ccccc1C(=O)OCc1cc(=O)n2nc(C(C)C)sc2n1	·	–
Cc1cc(CN2CCC(n3nccc3NC(=O)c3ccccc3Cl)CC2)cc(C)c1O	–	45µM
S=C(NCc1ccncc1)Nc1ccc(Cl)cc1Cl	–	35µM
CCNC(=S)Nc1ccc(Cc2ccncc2)cc1	–	–
Cc1ccc(NC(=O)CN2C(=O)N/C(=C/c3ccc(C)o3)C2=O)cc1	–	35µM
CC(=O)N1CCCc2cc(S(=O)(=O)N3CCC(C(=O)Nc4cccc(Cl)c4C)CC3)ccc21	·	–
CN(C)c1ccc(CN2CCc3nc(N4CCN(c5ccccn5)CC4)ncc3C2)cc1	·	–
Cc1ccc(-n2ncc3c(N4CCN(CCO)CC4)ncnc32)cc1Cl	·	7.9µM
COCCC(=O)N(Cc1ccc2c(c1)OCO2)C(C(=O)NC1CCCCC1)c1ccncc1 (centres undefined)	–	–
Cc1[nH]n(-c2ccccc2)c(=O)c1/C=N/NC(=O)c1cccc([N+](=O)[O-])c1	–	–
Oc1c(C(c2ccc(F)cc2)N2CCCC2)sc2nc(-c3ccco3)nn12 (centres undefined)	·	–
CCC(C)(C)n1nnnc1CN1CCc2ccccc21	–	7.08µM
O=C(CCC(=O)N1CCCc2ccccc21)N1CCN(S(=O)(=O)c2ccccc2)CC1	–	–

Screening data from PubChem BioAssay.
